Laboratory results as given in PubChem BioAssay.

Test: PSAC antagonists in infected red cells, primary screen, cell-based, P. falciparum Indochina, OD700, 18 h (AID 1157)
Settings: P. falciparum Indochina infected erythrocytes, osmotic lysis OD700, 18 h; higher = more signal, called active from +8 up or from −8 down

z-score, inactive:
COCCOC(=O)N1C(=O)[C@@]2(c3cc(C#CC4=CCCCC4)ccc31)[C@H](c1ccc(O)cc1)N1[C@H](c3ccccc3)[C@H](c3ccccc3)OC(=O)[C@H]1[C@@H]2C(=O)NC[C@H](O)c1ccccc1 0.368
CN(C)CCCCCCNC(=O)[C@@H]1C[C@@H]2C(=O)N[C@@H](CCCCN)C(=O)N2[C@@H]1c1ccc(O)cc1 -1.88
Cc1ccc(N2C(=O)c3ccccc3[C@](C)(C(=O)NCc3ccccc3)[C@@H]2c2ccc(CO)cc2)nc1 0.305
C=C[C@@H](C)[C@@H](OC(=O)Nc1ccc(SC)cc1)c1ccc(OCCO)cc1 1.9
C=C(/C(=C/C[C@@H](OC(=O)c1ccncc1)c1cccc(OCCO)c1)c1cnc2ccccc2c1)C(C)C 0.897
O=c1cccc(-c2ccco2)o1 0.143
O=C1C2C=CC(C(O)c3cc(C(F)(F)F)cc(C(F)(F)F)c3)N(Nc3ccccc3F)C2C(=O)N1c1ccccc1 (configuration not stated) 2.35
O=C(N1CCOCC1)[C@@]1(CCS(=O)(=O)c2ccccc2)N=C(c2ccc(OCCCO)cc2)O[C@H]1c1ccccc1 5.34
COCCCNC(=O)[C@@]1(Sc2ccc(C)cc2)CC(=O)N(C(C)C)[C@@H]1c1ccc(CO)cc1I -1.49
C=C(C)[C@@H]1CC=C(C(O)C2C=CC3C(=O)N(c4ccccc4)C(=O)C3N2Nc2ccc(C#N)cc2)CC1 (some centres not stated) 2.49
C=C(COC)/C(=C/C[C@@H](OC(=O)c1ccncc1)c1ccccc1OCCO)c1cc(C(=O)OC)ccc1OC 1.02
CC(C)C[C@@H]1NC(=O)[C@@H]2C[C@H](C(=O)NCCCCCC[N+](C)(C)C)[C@H](c3cccc(OCCO)c3)N2C1=O 0.376
O=C1C2C=CC(C(O)c3ccco3)N(Nc3ccccc3)C2C(=O)N1c1ccccc1 (configuration not stated) 0.851
CCOC(=O)C[C@H]1[C@H](OC(=O)c2ccc(-c3ccccc3)cc2)[C@@H](NC(=O)Cc2ccc(OC)cc2)c2cc(OCCCO)ccc2N1C(=O)Cc1ccc(OC)cc1 0.211
CCOC(=O)C1=CC[C@@H](c2ccccc2)N(S(=O)(=O)c2ccc(C)cc2)[C@H]1c1cccc(OC)c1 0.385
CN1C=C(C(=O)OCCS(C)(=O)=O)C(C(=O)OCCS(C)(=O)=O)=CC(c2ccc(CO)cc2)=CC1c1cccs1 (configuration not stated) 0.969
COC(=O)C(CC#Cc1ccc2c(c1)[C@]1(C(=O)N2)[C@H](c2ccc(OCCO)cc2)N2[C@H](c3ccccc3)[C@H](c3ccccc3)OC(=O)[C@H]2[C@@H]1C(=O)N1CCN(c2ncccn2)CC1)C(=O)OC 0.539
